# Bioassay records (PubChem BioAssay)
# The list is a sample of the results.
# CYP2C9 inhib = inhibitors of human CYP2C9. 96,000 compounds, 20% hits. CYP2C9 Supersomes, luciferin-H conversion, luminescence. inhibition, % at 5 µM;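 active means blocking of liver enzyme CYP2C9 beyond about 50% at 5 µM, limit read from the data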
# CYP2C19 inh = blocks human cytochrome P450 2C19. P33261. CYP2C19 Supersomes, luciferin-H EGE luminescence, 30 min. inhibition, % at 5 µM. 96,000 compounds, 21% hits;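 active means CYP2C19 inhibition above a set limit at 5 µM in the primary screen, cut at about 50% in these data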;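 further: plate controls were negative control wells for no effect and 2.5 mM tranylcypromine positive control for full effect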
# Target sequence (P33261 whole entry, looked up): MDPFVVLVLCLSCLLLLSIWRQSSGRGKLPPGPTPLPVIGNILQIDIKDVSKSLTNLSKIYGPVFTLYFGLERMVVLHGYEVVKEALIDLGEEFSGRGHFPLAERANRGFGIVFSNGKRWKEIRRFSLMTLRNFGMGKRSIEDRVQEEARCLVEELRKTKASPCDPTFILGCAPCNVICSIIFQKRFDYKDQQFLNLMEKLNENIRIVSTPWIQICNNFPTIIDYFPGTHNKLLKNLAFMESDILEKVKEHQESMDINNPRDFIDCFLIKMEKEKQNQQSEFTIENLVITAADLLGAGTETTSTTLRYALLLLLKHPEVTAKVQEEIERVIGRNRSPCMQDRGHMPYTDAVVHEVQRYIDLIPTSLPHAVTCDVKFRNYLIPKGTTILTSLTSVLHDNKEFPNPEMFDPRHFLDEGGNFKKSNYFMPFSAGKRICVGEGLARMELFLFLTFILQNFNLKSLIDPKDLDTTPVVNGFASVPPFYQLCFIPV
# CYP2C9 activ = CYP2C9 (human) activation. 96,000 compounds, 1.4% hits. activation factor at 5 µM. AID 1024. recombinant CYP2C9, luciferin-H conversion, luminescence; active compounds read high; factor 1 = untreated enzyme, 0 = blocked. P11712;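 active means activation factor of 2 or more for CYP2C9 at a 5 µM dose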;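 further: 0 = sulfaphenazole-blocked wells and 1 = vehicle-only wells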
# PostGolgi ctrl = inhibits growth of the yeast control strain | AID 738 | 98,000 compounds, 5% hits | efflux-deficient yeast background strain, growth absorbance A615, 16 h | inhibition, % at 10 µM
# PostGolgi yeast = growth inhibition of a yeast mutant, post-Golgi transport screen | post-Golgi transport phenotypic cell assay | inhibition, % at 10 µM | 98,000 compounds, 0.9% hits | AID 739;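 further: yeast cells grown in 1536-well plates; yeast grown about 18 h at 30C before absorbance read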
# CYP2C19 activ = cytochrome P450 2C19 (human) activation; P33261; recombinant CYP2C19, luciferin-H EGE luminescence; active compounds read high; 0 = fully inhibited enzyme, 1 = untreated enzyme; activation factor at 5 µM; 96,000 tested, under 10 active; AID 1025;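 active means activation factor of at least 2 at 5 µM in the primary screen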;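 further: 0 = wells with 2.5 mM tranylcypromine and 1 = vehicle-only wells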
# * marks the source's active call; other numbers are inactive results; x = no result given. Unless noted, no stated cut-off is given here; in the data, active means inhibition above about 30%; inactive means the rest.
SMILES,CYP2C9 inhib,CYP2C19 inh,CYP2C9 activ,PostGolgi ctrl,PostGolgi yeast,CYP2C19 activ
O=C(CS(=O)(=O)c1cccc(C(F)(F)F)c1)Nc1ccccc1Cl,-87,60*,1.9,9,5,0.4
Cc1ccc(S(=O)(=O)N(C)Cc2nc(-c3ccncc3)no2)cc1,69*,92*,0.3,12,6,0.1
COc1ccc(CCNC(=O)c2c(O)c3cccc4c3n(c2=O)CC4)cc1OC,72*,55*,0.3,x,x,0.4
Cn1cccc1CNCc1ccccc1Cl,2,38,1,14,-6,0.6
CC(C(=O)c1ccccc1)n1c(N2CCOCC2)nc2c1c(=O)n(C)c(=O)n2C (configuration not stated),-3,-8,1,-7,13,1.1
O=C(O)c1cccc(S(=O)(=O)Nc2ccc3c(c2)OCO3)c1,-6,0,1.1,x,x,1
Cc1nc([N+](=O)[O-])c(Br)n1CC(=O)c1ccc(Br)cc1,54*,18,0.5,20,22,0.8
Cc1cccc(N2CCCn3c2nc2c3c(=O)n(CCN3CCOCC3)c(=O)n2C)c1,24,12,0.8,9,22,0.9
COc1cc(Br)cc2cc(C(=O)N3CCCCC3C)c(=O)oc12 (configuration not stated),8,8,0.9,9,-2,0.9
Cc1ccc(C(=O)Nc2cc(C)c(OCC(=O)N3CCOCC3)c(C)c2)cc1,78*,10,0.2,18,3,0.9
CCn1c(CSc2nc(C)cc(C)n2)nnc1SCC(=O)Nc1nc(-c2ccccc2)cs1,-32,4,1.3,1,-5,1
COCCOC(=O)C1=C(C)OC(N)=C(C#N)C1c1ccco1 (configuration not stated),x,x,x,6,1,x
Cc1cccc(NCc2nc3ccccc3n2C)c1,9,46,0.9,5,-6,0.5
c1ccc2oc(SCc3cn4ccsc4n3)nc2c1,-16,44,1.2,-1,2,0.6
CC(=O)Nc1ccc(Sc2ncccc2C(=O)Nc2ccc(F)cc2)cn1,14,-4,0.9,11,-1,1
CCOc1cc(C2NC(=O)N(C)C(C)=C2C(=O)OC)cc(Br)c1O (configuration not stated),86*,48,0.1,5,-10,0.5
O=S(=O)(CCSc1nc2ccccc2o1)c1nc2ccccc2s1,89*,82*,0.1,61*,3,0.2
CC(C)(C)c1[nH]nc2c1C(Cc1ccccc1)C(C#N)=C(N)O2 (configuration not stated),59*,73*,0.4,40*,-7,0.3
O=C(CN1C(=O)COc2ccccc21)N1CCN(c2ccccc2F)CC1,-3,44,1,12,-2,0.6
COC(=O)CSc1nc(N)c2c3c(sc2n1)CCCC3,65*,86*,0.3,14,4,0.1
Cc1nc2sccc2c(=O)n1-c1cccc(Cl)c1,14,70*,0.9,4,-5,0.3
O=C(Nc1ccc2c(c1)oc1ccccc12)C1CC1,0,6,1,8,-2,0.9
O=C(CSc1nnc(-c2cccs2)o1)N1CCc2ccccc21,-14,24,1.1,2,4,0.8
CC(C)c1cc(C(F)(F)F)n2nc(C(=O)Nc3ccc4c(c3)OCO4)cc2n1,32,22,0.7,14,9,0.8
Cc1cnc(C)c(N2CCC(C(=O)NC(C)c3cccs3)CC2)n1 (configuration not stated),-40,31,1.4,3,-4,0.7
SMILES,CYP2C9 inhib,CYP2C19 inh,CYP2C9 activ,PostGolgi ctrl,PostGolgi yeast,CYP2C19 activ
O=C(c1ccco1)N1CCN(CC(O)Cn2c3ccccc3c3ccccc32)CC1 (configuration not stated),88*,83*,0.1,14,2,0.2
COC(=O)c1ccc(C(=O)OC)c(NC(=O)CSc2cccc[n+]2[O-])c1,-3,-15,1,2,8,1.1
CC(C)NC(=O)c1ccc(CS(=O)(=O)c2ccc(Br)cc2)o1,46,13,0.5,3,-8,0.9
Cc1ccc(C(=O)Nc2ccccc2NC(=O)c2ccc(C)o2)o1,42,21,0.6,-9,-7,0.8
O=C(CSc1ncnc2nc[nH]c12)N1CCOCC1,-12,-12,1.1,15,8,1.1
COc1ccc(C2=NOC3(CC(=O)N(c4ccc5ccccc5c4)C3=O)C2)c(OC)c1 (configuration not stated),5,-2,0.9,15,0,1
